Experimental data reported in PubChem BioAssay (Tox21).
Results filed as inconclusive are left out. Activity calls are given as the source filed them. Unless noted, calls follow the shape of the dose curve; as a rule, active = well fitted curve in the direction sought with a large enough effect in the repeat runs; inconclusive = weak or mixed curves; inactive = no such curve, though single readings can be large; an effect the other way counts as inactive or inconclusive.

Assays:
[1] = Human pregnane X receptor (PXR) small molecule agonists, qHTS cell viability counter screen (AID 1346977); also: nearly all actives have a fitted effect of over 50% in size; also: potency is read from the fitted curve at half-maximal effect
In short: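 PXR-Luc HepG2, 2,000 cells/well, 5% charcoal-stripped FBS; 5hr settle; cpd 24hr, 37C/5% CO2; CellTiter-Fluor at 23hr, read 1hr later (fluorescence).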

[2] = Caspase-3/7 induction in HepG2 cells by small molecules, qHTS assay (AID 1346978); also: nearly all actives have a fitted effect of over 15% in size
In short: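 Caspase-3/7 induction was measured by Caspase-Glo 3/7 luminescence (30 min, room temperature) after a 17 hr compound exposure of wild-type HepG2 cells seeded at 2,000 per well and pre-incubated 5 hr.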

[3] = Caspase-3/7 induction in HepG2 cells by small molecules, qHTS cell viability counter screen (AID 1346981); also: series mostly up to about 92 µM; nearly all actives have a fitted effect of over 30% in size
In short: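 Multiplexed with the caspase-3/7 assay: HepG2 cells, 16 hr compound treatment, CellTiter-Fluor viability detection by fluorescence.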

[4] = biological target: Nuclear receptor subfamily 1 group I member 2 (Rattus norvegicus) (UniProt Q9R1A7); experiment: Rat pregnane X receptor (rPXR) activation by small molecules, qHTS assay (AID 1346983); conditions: rPXR luciferase reporter cells, One-Glo luminescence, 24 h; max activation: hits give high values; also: nearly all actives have a fitted effect of over 20% in size
Chain of Nuclear receptor subfamily 1 group I member 2 (Rattus norvegicus) (Q9R1A7 whole entry, looked up): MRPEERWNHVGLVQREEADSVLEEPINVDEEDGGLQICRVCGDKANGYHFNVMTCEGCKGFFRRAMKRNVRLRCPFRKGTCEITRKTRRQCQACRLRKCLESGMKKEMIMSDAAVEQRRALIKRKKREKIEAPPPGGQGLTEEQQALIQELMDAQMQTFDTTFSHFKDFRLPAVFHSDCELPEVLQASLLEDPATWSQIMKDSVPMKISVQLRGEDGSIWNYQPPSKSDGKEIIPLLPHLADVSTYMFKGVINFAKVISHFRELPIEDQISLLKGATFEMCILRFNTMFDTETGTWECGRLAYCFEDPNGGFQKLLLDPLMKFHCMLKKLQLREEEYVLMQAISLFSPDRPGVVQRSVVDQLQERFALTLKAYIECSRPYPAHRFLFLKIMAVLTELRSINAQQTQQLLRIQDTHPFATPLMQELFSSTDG
In short: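 Luminescent readout (One-Glo luciferase, 30 min room temperature) followed 24 hr compound treatment at 37 C of rPXR cells plated 2,000 per well and preincubated 5hr; qHTS format with compounds delivered in DMSO.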

[5] = biological target: Nuclear receptor subfamily 1 group I member 2 (Homo sapiens) (UniProt O75469); experiment: CYP3A4 induction through human pregnane X receptor (PXR) by small molecules, qHTS assay (AID 1346984); also: nearly all actives have a fitted effect of over 40% in size
Chain of Nuclear receptor subfamily 1 group I member 2 (Homo sapiens) (O75469 whole entry, looked up): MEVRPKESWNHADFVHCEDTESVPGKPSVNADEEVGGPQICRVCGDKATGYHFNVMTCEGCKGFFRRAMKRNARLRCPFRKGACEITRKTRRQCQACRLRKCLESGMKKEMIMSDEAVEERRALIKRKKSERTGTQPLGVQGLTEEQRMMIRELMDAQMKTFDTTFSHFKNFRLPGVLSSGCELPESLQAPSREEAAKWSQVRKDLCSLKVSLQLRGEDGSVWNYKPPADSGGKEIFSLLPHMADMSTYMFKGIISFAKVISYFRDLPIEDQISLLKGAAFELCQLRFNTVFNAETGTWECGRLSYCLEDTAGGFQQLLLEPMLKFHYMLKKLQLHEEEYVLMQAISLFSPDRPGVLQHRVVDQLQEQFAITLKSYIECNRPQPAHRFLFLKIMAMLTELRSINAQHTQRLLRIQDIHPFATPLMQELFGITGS
In short: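 qHTS, concentration-response format: HepG2 DPX-2 line, PXR/CYP3A4-luc. Exposure 24 h, 37C. Substrate Luciferin-IPA 3uM final, 3 h. Detection One-Glo, 30 min RT.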

[6] = biological target: Nuclear receptor subfamily 1 group I member 2 (Homo sapiens) (UniProt O75469); experiment: Human pregnane X receptor (PXR) activation by small molecules, qHTS assay (AID 1346985); also: nearly all actives have a fitted effect of over 40% in size; also: potency is read from the fitted curve at half-maximal effect
In short: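 DPX-2 cells (HepG2 co-transfected with a PXR response element and a CYP3A4-promoter luciferase construct) were seeded at 2,000 per well, rested 5 hr at 37C, then exposed to DMSO-dissolved compounds for 24 hr. Activation was read as luciferase luminescence.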

[7] = biological target: Acetylcholinesterase (Homo sapiens) (UniProt P22303); experiment: Acetylcholinesterase (AChE) small molecule antagonists: colormetric cell-based qHTS assay (AID 1347395; calls by dose curve; also: nearly all actives have a fitted effect of over 30% in size; also: potency is read from the fitted curve at half-maximal effect)
Chain of Acetylcholinesterase (Homo sapiens) (P22303 whole entry, looked up): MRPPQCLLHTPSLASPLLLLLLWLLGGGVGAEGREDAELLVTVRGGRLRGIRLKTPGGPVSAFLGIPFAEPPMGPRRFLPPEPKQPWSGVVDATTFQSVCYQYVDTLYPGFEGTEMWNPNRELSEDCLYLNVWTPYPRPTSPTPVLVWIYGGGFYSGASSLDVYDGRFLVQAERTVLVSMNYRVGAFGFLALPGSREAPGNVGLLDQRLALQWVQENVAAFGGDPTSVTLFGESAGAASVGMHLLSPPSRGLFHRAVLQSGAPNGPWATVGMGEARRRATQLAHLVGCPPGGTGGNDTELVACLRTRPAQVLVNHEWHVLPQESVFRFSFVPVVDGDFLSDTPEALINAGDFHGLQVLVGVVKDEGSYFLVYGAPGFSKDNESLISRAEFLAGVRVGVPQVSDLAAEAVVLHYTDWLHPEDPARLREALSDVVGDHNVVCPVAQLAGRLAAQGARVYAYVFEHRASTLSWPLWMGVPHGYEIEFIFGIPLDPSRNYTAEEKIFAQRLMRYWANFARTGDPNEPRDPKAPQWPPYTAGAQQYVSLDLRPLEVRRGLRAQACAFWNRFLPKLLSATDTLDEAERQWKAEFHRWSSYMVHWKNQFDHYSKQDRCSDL
In short: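 Colorimetric read-out: DTNB detects thiocholine released when cellular AChE in SH-SY5Y cells hydrolyses acetylthiocholine. Cells attached overnight, received compound for 30 min at 37 C, then substrate mix for 90 min at 37 C.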

[8] = Caspase-3/7 induction in CHO-K1 cells by small molecules, qHTS assay (AID 1346980); also: nearly all actives have a fitted effect of over 15% in size
In short: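 Luminescent Caspase-Glo 3/7 read (30min, room temperature) quantified apoptosis induction. Cells were wild-type CHO-K1, treated with compound for 17hr at 37 C and 5% CO2.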

[9] = Caspase-3/7 induction in CHO-K1 cells by small molecules, qHTS cell viability counter screen (AID 1346979); also: nearly all actives have a fitted effect of over 35% in size; also: potency is read from the fitted curve at half-maximal effect
In short: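 Cells (CHO-K1, wild type) are plated at 1,500 per well and incubated 5hr. Test compounds in DMSO are then pinned in, followed by 16hr at 37C and 5% CO2. Viability is read by CellTiter-Fluor fluorescence after 1hr.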

[10] = biological target: Nuclear receptor subfamily 1 group I member 2 (Homo sapiens) (UniProt O75469); experiment: Human pregnane X receptor (PXR) small molecule agonists, qHTS assay (AID 1346982); also: nearly all actives have a fitted effect of over 35% in size; also: potency is read from the fitted curve at half-maximal effect
In short: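 We seeded PXR-Luc HepG2 cells in assay medium containing 5% charcoal-stripped FBS, added compounds 5 hr later, incubated 24 hr, and read luminescence with ONE-Glo reagent.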
% is scaled to controls: 0 for no effect and ±100 for the full control effect.

OC(c1ccccc1)(c1ccccc1)C1CCNCC1
inactive: Potency [1] | Potency [2] | Potency [3] | max activation [4] -4.65% | Potency [5] | Potency [6] | Potency [7]

CCOP(=S)(OCC)Oc1ncn(-c2ccccc2)n1
inactive: Potency [1] | Potency [2] | Potency [8] | Potency [3]
active: Potency [7] 31.7 µM

ClCC(Cl)(Cl)Cl
inactive: Potency [1] | Potency [2] | Potency [8] | Potency [3] | Potency [7]

OC(Cn1cncn1)(c1ccc(F)cc1)c1ccccc1F (stereo not given)
inactive: Potency [1] | Potency [9] | Potency [8] | Potency [3] | Potency [10] | Potency [7]

CCC/C(=N\OCC)C1=C(O)CC(CC(C)SCC)CC1=O (stereo not given)
inactive: Potency [1] | Potency [2] | Potency [3] | Potency [7]

O=C1CN=C(c2ccccc2)c2cc([N+](=O)[O-])ccc2N1
inactive: Potency [1] | Potency [2] | Potency [8] | Potency [3] | max activation [4] -2.6% | Potency [5] | Potency [6] | Potency [7]

CS(=O)(=O)c1cc(C(F)(F)F)ccc1C(=O)c1cnoc1C1CC1
inactive: Potency [1] | Potency [2] | Potency [8] | Potency [3] | Potency [10] | Potency [7]

COc1cc(OC)nc(Sc2cccc(Cl)c2C(=O)O)n1
inactive: Potency [1] | Potency [9] | Potency [8] | Potency [3] | Potency [10] | Potency [7]

O=C(N[C@H]1CN2CCC1CC2)c1cc2ccoc2cn1
inactive: Potency [1] | Potency [9] | Potency [8] | Potency [3] | Potency [10]

C#CCN1C(=O)COc2cc(F)c(N3C(=O)C4=C(CCCC4)C3=O)cc21
inactive: Potency [1] | Potency [2] | Potency [3] | Potency [7]

CC(COc1ccc(Oc2ccccc2)cc1)Oc1ccccn1 (stereo not given)
inactive: Potency [1] | Potency [2] | Potency [8] | Potency [3] | Potency [7]
active: Potency [10] 17.2 µM

O=NN1CCN(N=O)CC1
inactive: Potency [1] | Potency [2] | Potency [8] | Potency [3] | Potency [10] | Potency [7]

O=C1OC(c2ccc(O)c(S(=O)(=O)O)c2)(c2ccc(O)c(S(=O)(=O)O)c2)c2c(Br)c(Br)c(Br)c(Br)c21
inactive: Potency [1] | Potency [9] | Potency [8] | Potency [3] | Potency [10] | max activation [4] -0.923% | Potency [5] | Potency [6] | Potency [7]

COCC(=O)N(c1c(C)cccc1C)N1CCOC1=O
inactive: Potency [1] | Potency [2] | Potency [8] | Potency [3] | Potency [10] | Potency [7]

CC1COC2(c3ccccc3Cl)c3cc(Cl)ccc3NC(=O)CN12 (stereo not given)
active: Potency [10] 23.7 µM
inactive: Potency [1] | Potency [2] | Potency [8] | Potency [3] | Potency [7]

CN/C(=N\[N+](=O)[O-])NCC1CCOC1 (stereo not given)
inactive: Potency [1] | Potency [9] | Potency [8] | Potency [3]

CCN(CC)c1nc(C)cc(OP(=S)(OC)OC)n1
inactive: Potency [1] | Potency [2] | Potency [3] | Potency [10]

C=C(C)[C@@H]1CC=C(C=O)CC1
inactive: Potency [1] | Potency [2] | Potency [8] | Potency [3] | Potency [7]

CCCSP(=S)(OCC)Oc1ccc(Cl)cc1Cl (stereo not given)
active: Potency [10] 30.6 µM
inactive: Potency [1] | Potency [2] | Potency [3] | Potency [7]

CCOP(=S)(OCC)Oc1nc(Cl)n(C(C)C)n1
inactive: Potency [1] | Potency [9] | Potency [8] | Potency [3]

CC(C)(C)C(=O)C(Oc1ccc(Cl)cc1)n1cncn1 (stereo not given)
inactive: Potency [1] | Potency [9] | Potency [8] | Potency [3] | Potency [7]
active: Potency [10] 27.3 µM

C=CC1CC=CCC1 (stereo not given)
inactive: Potency [1] | Potency [2] | Potency [8] | Potency [3] | Potency [7]

CCCCOC(=O)[C@@H](C)Oc1ccc(Oc2ccc(C#N)cc2F)cc1
inactive: Potency [1] | Potency [2] | Potency [8] | Potency [3] | Potency [7]

CC(C)CC#N
inactive: Potency [1] | Potency [2] | Potency [8] | Potency [3] | Potency [7]

O=C(Nc1ccccc1)N(Cc1ccc(Cl)cc1)C1CCCC1
inactive: Potency [2] | Potency [8] | Potency [7]
active: Potency [1] 61.1 µM | Potency [10] 6.11 µM

CCC(=O)c1ccccc1
inactive: Potency [1] | Potency [9] | Potency [8] | Potency [3] | Potency [10] | Potency [7]

CN1C(=S)CN=C(c2ccccc2)c2cc(Cl)ccc21
active: Potency [6] 14.1 µM
inactive: Potency [1] | Potency [9] | Potency [8] | Potency [3] | max activation [4] -0.756% | Potency [7]

O=C(Nc1ccccc1)c1ccccc1I
inactive: Potency [8] | Potency [3] | Potency [7]
active: Potency [10] 68.6 µM

CC(Cl)(Cl)[N+](=O)[O-]
inactive: Potency [2] | Potency [9] | Potency [8] | Potency [3] | Potency [10] | Potency [7]

CC1CN1P(=O)(N1CC1C)N1CC1C (stereo not given)
inactive: Potency [2] | Potency [8] | Potency [3] | Potency [10] | Potency [7]

CCOP(=S)(OCC)SCSP(=S)(OCC)OCC
active: Potency [7] 39.9 µM
inactive: Potency [2] | Potency [3]

CN1CCC(N(Cc2ccccc2)c2ccccc2)CC1
inactive: Potency [2] | Potency [9] | Potency [8] | Potency [3] | Potency [10] | Potency [7]

Nc1c(Br)cc([N+](=O)[O-])cc1[N+](=O)[O-]
active: Potency [9] 55.1 µM | Potency [10] 55.1 µM | Potency [7] 36 µM
inactive: Potency [2] | Potency [8]

N#CCBr
inactive: Potency [2] | Potency [9] | Potency [8] | Potency [3] | Potency [10] | Potency [7]

C[C@]12CC[C@H]3[C@@H](CC=C4C[C@@H](O)CC[C@@]43C)[C@@H]1CC[C@@H]2O
inactive: Potency [2] | Potency [9] | Potency [8] | Potency [3] | max activation [4] -0.895%
